The nature of experiment [1]: A CellTox Green Cytotoxicity Assay to monitor cytotoxicity in HEK293 cells - 32 hour (AID 1224881). Further: nearly all actives have a fitted effect of over 40% in size. Further: potency means the concentration at half of the fitted maximal effect. Put shortly:
(§1)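 Fluorescence from a DNA-binding dye excluded by viable cells was measured repeatedly in the same HEK293 wells (600 cells/well) during continuous compound exposure at 37 C. Each assay gives one read point: 0, 8, 16, 24, 32 or 40 h.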

Experiment [2] can be described thus: A CellTox Green Cytotoxicity Assay to monitor cytotoxicity in HepG2 cells - 0 hour (AID 1224882). Further: nearly all actives have a fitted effect of over 35% in size. A digest of the protocol:
(§2)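 Real-time cytotoxicity: fluorescence of a cell-impermeant cyanine dye binding DNA of dead HepG2 cells, measured repeatedly (0–40 h) during compound exposure at 37 C. Cells seeded 600/well with reagent, dosed after 5 h.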

Experiment [3] is described as follows: A CellTox Green Cytotoxicity Assay to monitor cytotoxicity in HEK293 cells - 8 hour (AID 1224884). Further: nearly all actives have a fitted effect of over 35% in size. A digest of the protocol: as §1
A short description of experiment [4]: qHTS RealTime-Glo MT Cell Viability Assay in HepG2 cells - 16 hour (AID 1224885). Further: nearly all actives have a fitted effect of over 50% in size. Further: potency means the concentration at half of the fitted maximal effect. A digest of the protocol:
(§3)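 Tox21 10K library screened in qHTS format on HepG2 cells carrying RealTime-Glo reagents. Compounds were added after a 5 h preincubation, and the luminescent signal from continuous culture was measured repeatedly during 40 h treatment.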

The nature of experiment [5]: A CellTox Green Cytotoxicity Assay to monitor cytotoxicity in HEK293 cells - 16 hour (AID 1224888). Further: nearly all actives have a fitted effect of over 35% in size. Further: potency means the concentration at half of the fitted maximal effect. A digest of the protocol:
as §1

A short description of experiment [6]: qHTS RealTime-Glo MT Cell Viability Assay in HepG2 cells - 0 hour (AID 1224889). Further: nearly all actives have a fitted effect of over 50% in size. Put shortly:
as §3

The nature of experiment [7]: A CellTox Green Cytotoxicity Assay to monitor cytotoxicity in HepG2 cells - 8 hour (AID 1224890). Further: nearly all actives have a fitted effect of over 45% in size. A digest of the protocol: as §2
A short description of experiment [8]: qHTS assay to identify small molecule antagonists of the estrogen receptor alpha (ER-alpha) signaling pathway using the BG1 cell line in the presence of 0.1 nM 17-beta-estradiol - cell viability counter screen (AID 1259241). Further: nearly all actives have a fitted effect of over 40% in size. A digest of the protocol:
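VM7Luc4E2, 4,000 cells/well, phenol red-free medium + 10% charcoal-stripped FBS; 24 hr plating; cpd + 0.1 nM E2 final, 22 hr 37C/5% CO2; CellTiter-Fluor 30 min, fluorescence.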

Experiment [9] can be described thus: qHTS assay to identify small molecule antagonists of the androgen receptor (AR) signaling pathway using the MDA cell line in the presence of 0.5 nM R1881 - cell viability counter screen (AID 1259242). Further: nearly all actives have a fitted effect of over 45% in size. Further: potency means the concentration at half of the fitted maximal effect. A digest of the protocol:
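Live-cell protease activity was measured by CellTiter-Fluor fluorescence after 30 min. Before that, MDA-kb2 MMTV-luciferase cells had 16 hr at 37C without CO2, exposed to test compounds and 0.5 nM R1881 final.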

The nature of experiment [10]: qHTS assay to identify small molecule HDAC inhibitors (AID 1259364). Further: top concentration of the series differs between compounds; nearly all actives have a fitted effect of over 45% in size. A digest of the protocol: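 Luminescence read after 30 min room-temperature HDAC-Glo incubation measures cellular class I/II HDAC activity. Compounds were applied for 2 hr at 37 C to HCT-116 wild-type cells seeded the day before.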
Experiment [11] is described as follows: qHTS assay to identify small molecule HDAC inhibitors - cell viability counter screen (AID 1259365). Further: series mostly up to about 92 µM; nearly all actives have a fitted effect of over 50% in size. A digest of the protocol:
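Luminescence from CellTiter-Glo, developed 30min at room temperature, reports viability of wild-type HCT-116 cells treated 2hr with compounds at 37 C and 5% CO2 after overnight plating.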

A short description of experiment [12]: qHTS assay to identify small molecule agonists of the sonic hedgehog signaling (Shh) pathway - cell viability counter screen (AID 1259366). Further: nearly all actives have a fitted effect of over 50% in size. Further: potency means the concentration at half of the fitted maximal effect. A digest of the protocol:
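Cytotoxicity counter screen run in the same wells as the Shh reporter assay. NIH/3T3 cells carrying a Gli1 response element–driven luciferase were treated with DMSO-dissolved compounds for 24hr, and live-cell protease activity was measured with CellTiter-Fluor.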

The nature of experiment [13]: qHTS assay to identify small molecule antagonists of the sonic hedgehog signaling (Shh) pathway - cell viability counter screen (AID 1259367). Further: nearly all actives have a fitted effect of over 55% in size. Further: potency means the concentration at half of the fitted maximal effect. Put shortly: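 Viability was read by CellTiter-Fluor fluorescence in the same wells, reagent added 23 hr into compound treatment and incubated 1 hr at 37C. The 3T3 Gli1-Luc reporter cells (2,000/well) received conditioned medium after compound and ran 24 hr.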

A short description of experiment [14]: A CellTox Green Cytotoxicity Assay to monitor cytotoxicity in HepG2 cells - 32 hour (AID 1224883). Further: nearly all actives have a fitted effect of over 50% in size. A digest of the protocol: as §2
Experiment [15] in a line: qHTS RealTime-Glo MT Cell Viability Assay in HEK293 cells - 8 hour (AID 1224887). Further: nearly all actives have a fitted effect of over 50% in size. Further: potency means the concentration at half of the fitted maximal effect. A digest of the protocol: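 Luminescence, which tracks viable cell number through reduction of the prosubstrate to a NanoLuc substrate, was read over continuous 37 C culture. Cells (600/well) were premixed with reagent and rested 5 h before 23 nL of compound in DMSO was pinned.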
The target in experiment [16] is Androgen receptor (Homo sapiens) (UniProt P10275). Put plainly: qHTS assay to identify small molecule antagonists of the androgen receptor (AR) signaling pathway using the MDA cell line in the presence of 0.5 nM R1881 (AID 1259243). Put shortly:
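Luminescent reporter readout (ONE-Glo, 30 min, room temperature) after 16 hr co-treatment of MDA-kb2 cells with test compounds and 0.5 nM R1881 final, at 37C without CO2. The MMTV-driven luciferase responds to both AR and GR.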

The nature of experiment [17]: qHTS RealTime-Glo MT Cell Viability Assay in HEK293 cells - 24 hour (AID 1224886). Further: nearly all actives have a fitted effect of over 50% in size. Further: potency means the concentration at half of the fitted maximal effect. Put shortly:
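Luminescence generated by NanoLuc from substrate produced by living HEK293 cells served as the viability signal. Each value reflects the reading at its stated time point during continuous 40 h compound exposure at 37 C.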

Experiment [18] concerns the target Estrogen receptor (Homo sapiens) (UniProt P03372). In words: qHTS assay to identify small molecule antagonists of the estrogen receptor alpha (ER-alpha) signaling pathway using the BG1 cell line in the presence of 0.1 nM 17-beta-estradiol (AID 1259244). Further: nearly all actives have a fitted effect of over 50% in size. Put shortly:
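Luciferase luminescence (ONE-Glo, 30 min at room temperature) was read after 22 hr at 37C exposure to compounds plus 17beta-estradiol at 0.1 nM final. Cells were VM7Luc4E2 with endogenous ER-alpha and an ERE-driven luciferase, pre-cultured 5 days in hormone-depleted medium.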

Experiment [19] can be described thus: qHTS assay to identify small molecule phospholipidosis (PLD) inducers (AID 1259344; active means well fitted curve in the direction sought with a large enough effect; an effect the other way counts as inactive or inconclusive). Put shortly: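 Phospholipid accumulation was scored by imaging: fixed, Hoechst-counterstained HepG2 cells stained with LipidTOX Red after 24 h compound exposure at 37 C. Read-outs were pit count and pit intensity per well or per cell, with amiodarone and DMSO controls.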

Values joined by “and” are separate entries in the source; they are usually repeats but may differ in a detail not shown here. Equal entries are not always repeated. Records with an inconclusive call do not appear. Where a structure was tested more than once in an assay, its records may differ in their call. Active and inactive are the calls of the source. Unless noted, the call rests on the fitted dose curve; in most records, active means well fitted curve in the direction sought with a large enough effect in the repeat runs; inconclusive means weak or mixed curves; inactive means no such curve, though single readings can be large; an effect the other way counts as inactive or inconclusive.

In PubChem BioAssay (Tox21) one finds Potency and outcome data, which are given here for seven compounds.

Sequence of Estrogen receptor (Homo sapiens) (P03372 whole entry, looked up): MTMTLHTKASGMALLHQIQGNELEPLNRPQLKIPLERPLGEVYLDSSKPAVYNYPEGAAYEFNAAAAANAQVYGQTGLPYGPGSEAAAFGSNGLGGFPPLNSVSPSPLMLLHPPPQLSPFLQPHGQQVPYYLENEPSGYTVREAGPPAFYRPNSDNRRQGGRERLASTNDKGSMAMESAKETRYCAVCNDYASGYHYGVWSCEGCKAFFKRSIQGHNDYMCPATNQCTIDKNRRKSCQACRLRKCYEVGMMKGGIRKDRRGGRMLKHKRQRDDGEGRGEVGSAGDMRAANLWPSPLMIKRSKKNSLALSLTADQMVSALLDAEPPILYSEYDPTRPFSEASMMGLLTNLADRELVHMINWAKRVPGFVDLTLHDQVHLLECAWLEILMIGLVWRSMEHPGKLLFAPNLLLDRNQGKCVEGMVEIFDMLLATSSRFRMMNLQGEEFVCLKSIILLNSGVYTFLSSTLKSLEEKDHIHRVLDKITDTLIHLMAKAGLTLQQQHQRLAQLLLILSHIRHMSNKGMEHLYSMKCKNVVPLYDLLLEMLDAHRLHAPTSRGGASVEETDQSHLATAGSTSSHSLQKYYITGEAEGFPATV
Sequence of Androgen receptor (Homo sapiens) (P10275 whole entry, looked up): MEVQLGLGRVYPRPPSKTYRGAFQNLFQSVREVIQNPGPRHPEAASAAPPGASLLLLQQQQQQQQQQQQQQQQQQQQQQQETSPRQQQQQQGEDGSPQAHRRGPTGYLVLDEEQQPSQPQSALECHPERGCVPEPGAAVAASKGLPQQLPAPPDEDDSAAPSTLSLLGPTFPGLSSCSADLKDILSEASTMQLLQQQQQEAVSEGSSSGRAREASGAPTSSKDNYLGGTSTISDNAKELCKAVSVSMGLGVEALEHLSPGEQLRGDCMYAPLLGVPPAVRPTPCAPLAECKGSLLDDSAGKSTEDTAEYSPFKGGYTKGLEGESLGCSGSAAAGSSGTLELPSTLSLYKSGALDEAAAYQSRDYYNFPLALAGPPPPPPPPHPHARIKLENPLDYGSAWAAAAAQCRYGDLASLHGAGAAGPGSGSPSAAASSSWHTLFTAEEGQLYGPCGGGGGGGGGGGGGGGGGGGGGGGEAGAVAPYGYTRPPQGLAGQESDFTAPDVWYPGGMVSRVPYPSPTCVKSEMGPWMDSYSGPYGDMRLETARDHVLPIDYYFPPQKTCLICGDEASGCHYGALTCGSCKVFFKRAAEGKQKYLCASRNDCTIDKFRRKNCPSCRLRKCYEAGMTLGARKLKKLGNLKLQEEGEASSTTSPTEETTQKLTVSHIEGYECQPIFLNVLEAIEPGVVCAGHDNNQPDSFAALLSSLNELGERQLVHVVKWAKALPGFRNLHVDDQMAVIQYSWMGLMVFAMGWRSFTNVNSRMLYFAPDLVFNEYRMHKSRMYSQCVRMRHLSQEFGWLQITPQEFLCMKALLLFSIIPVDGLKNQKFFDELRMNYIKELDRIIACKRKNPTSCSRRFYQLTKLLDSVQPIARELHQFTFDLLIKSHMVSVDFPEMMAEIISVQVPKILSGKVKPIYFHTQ

Turning to `O=C(CCCN1CCC(O)(c2cccc(C(F)(F)F)c2)CC1)c1ccc(F)cc1`, the Potency result in [1], in experiment [2], in experiment [3], in experiment [4], in experiment [5] and in [6] was “inactive” throughout. For the same compound, the Potency result in experiment [7], in experiment [9], in [10], in experiment [12] and in [13] was “inactive” in each case. Besides, the outcome in experiment [8] and in experiment [11] was inactive.

In the case of `CC(C)(c1ccc(O)cc1)c1ccc(O)cc1`, the Potency entry in [1], in [2], in experiment [14], in experiment [3], in [4] and in experiment [15] was “inactive” each time. Further, the Potency entry in experiment [5], in [6], in experiment [7], in experiment [9] and in experiment [10] was “inactive” each time. Moreover, the outcome in experiment [8] and in experiment [11] was inactive. The Potency in [16] is 9.58 µM (active) and 6.98 µM (active); in experiment [12], “inactive and 12.4 µM (active)”.

`CN(C)CCCN1c2ccccc2CCc2ccc(Cl)cc21`: the Potency in experiment [1] is 49 µM (active) and 26.8 µM (active); in experiment [4], 49 µM (active); in experiment [15], 43.6 µM (active) and inactive; in experiment [5], 54.9 µM (active) and 23.9 µM (active); in [9], 48.6 µM (active); in [12], 30.6 µM (active). Further, the Potency in experiment [13] is 48.6 µM (active) and inactive. Moreover, the Potency result in experiment [2], in experiment [7] and in experiment [10] was “inactive” in each case. In addition, the compound was called inactive in experiment [11].

With `CC(C[N+](C)(C)C)OC(N)=O` (stereo not given), the Potency result in experiment [1], in experiment [2], in experiment [14], in [3], in [4] and in experiment [17] was “inactive” in each case. Further, the Potency entry in experiment [15], in experiment [5], in experiment [6], in experiment [9], in [19] and in experiment [10] was “inactive” in each case. The Potency result in experiment [12] and in experiment [13] was “inactive” in each case. Further, the result in experiment [8], in experiment [18] and in [11] was inactive.

For the compound `COC(=O)NN`, the Potency entry in experiment [1], in experiment [2], in [14], in [3], in experiment [4] and in [17] was “inactive” throughout. For the same compound, the Potency entry in experiment [15], in [5], in [7], in experiment [9], in [10] and in [12] was “inactive” in each case. In addition, the Potency entry in [13] is “inactive”. For the same compound, the outcome in [8], in experiment [18] and in experiment [11] was inactive.

Regarding `CC(C)(C)c1ccc(O)c(O)c1`, the Potency result in experiment [2], in experiment [14], in experiment [3], in [7], in experiment [9] and in [19] was “inactive” each time. In experiment [10], the Potency entry was “inactive”. Moreover, the Potency in experiment [17] is 22.6 µM (active) and 13.8 µM (active); in experiment [12] it was 27.3 µM (active); in experiment [13] it was 50.2 µM (active) and 24.3 µM (active). Besides, the outcome in experiment [8] and in experiment [11] was inactive.

Take `CC(C)OC(=O)c1ccccc1`: the Potency result in experiment [1], in experiment [2], in experiment [14], in experiment [3], in experiment [4] and in [17] was “inactive” throughout. The Potency result in [5], in experiment [6], in [7], in [9], in experiment [10] and in experiment [12] was “inactive” each time. Also, the Potency entry in experiment [13] was “inactive”. In addition, the result in experiment [8], in [18] and in [11] was inactive.
